Screening data from PubChem.
FLuc modulator = qHTS profiling assay for firefly luciferase inhibitor/activator using purifed enzyme and Km concentrations of substrates (counterscreen for miR-21 project); Luciferin 4-monooxygenase (Photinus pyralis), P08659; purified FLuc, Km substrates, luminescence inhibition; Potency, µM (titrated, usually from 57.5 µM), without a hit: top-dose activity change, negative = inhibition, hits mostly inhibitors; hit rate 6.9% among 360,000; AID 588342, 2011;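 note: plate controls were vehicle for no effect and reference inhibitor for full effect; nearly all actives have a fitted effect of over 55% in size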
Target sequence (P08659 whole entry, looked up): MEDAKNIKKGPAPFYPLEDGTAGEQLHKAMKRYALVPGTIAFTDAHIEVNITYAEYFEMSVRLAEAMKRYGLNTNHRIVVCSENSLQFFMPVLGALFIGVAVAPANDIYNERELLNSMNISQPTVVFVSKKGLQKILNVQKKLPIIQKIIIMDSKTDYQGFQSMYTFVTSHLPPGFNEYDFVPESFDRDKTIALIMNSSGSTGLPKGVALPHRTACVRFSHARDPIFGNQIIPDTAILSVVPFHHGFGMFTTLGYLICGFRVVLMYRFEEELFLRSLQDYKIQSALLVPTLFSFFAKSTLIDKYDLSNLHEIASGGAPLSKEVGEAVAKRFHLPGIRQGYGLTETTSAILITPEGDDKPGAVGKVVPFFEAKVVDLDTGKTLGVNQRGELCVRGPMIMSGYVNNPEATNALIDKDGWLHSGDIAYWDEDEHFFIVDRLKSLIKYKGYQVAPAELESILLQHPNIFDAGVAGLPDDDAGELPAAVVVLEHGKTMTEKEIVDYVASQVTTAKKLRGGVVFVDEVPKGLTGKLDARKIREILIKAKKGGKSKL
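Purified P. pyralis luciferase (10nM final) with 10uM D-luciferin and 10uM ATP (Km levels) in 50mM Tris acetate pH 7.5, 10mM Mg acetate, 0.01% Tween-20, 0.05% BSA; qHTS 6-point titration, ~60 µM downward; luminescence read.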
Rab9 promoter act = qHTS Assay for Rab9 Promoter Activators. AID 485297, 2010. Potency, µM (series often up to 9.22 µM), without a hit: at the highest dose activation, negative = inhibition, hits mostly activators. Huh7 Rab9 promoter-luciferase reporter, luminescence, 24 h. hit rate 2.8% among 320,000; note: % of control where 0% means no effect; nearly all actives have a fitted effect of over 60% in size
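Cells were plated at 1500 per well in reduced-serum medium with 10% FBS and left 2 h. Compound in DMSO was then added for 24 h at 37 °C. Reporter signal was read by luminescence after 10 min with luciferase detection reagent.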
NPC1 promoter act = qHTS Assay for NPC1 Promoter Activators. Huh7 NPC1 promoter luciferase reporter, 24 h. Potency, µM (highest dose often 9.22 µM), without a hit: top-dose activation, actives largely listed as activators. hit rate 2.4% among 320,000. AID 485313, 2010; note: % of control where 0% means no effect; nearly all actives have a fitted effect of over 60% in size
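Stably transfected Huh7 (NPC1 promoter→luciferase), 1500 cells/well in Opti-MEM + 10% FBS, 2 h settle, then compound 24 h at 37 °C. Luminescence after 10 min with Amplite reagent.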
SMN2 splice up = qHTS Assay for Enhancers of SMN2 Splice Variant Expression; Potency, µM (titrated, usually from 46.1 µM), for inactives: top-dose activity change, positive = activation, usual class: activators; AID 1458, 2008; hit rate 2.8% among 210,000; HEK293 SMN2-luciferase splicing reporter, luminescence, 30-36 h; note: % of control where 0% means no effect; nearly all actives have a fitted effect of over 55% in size
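qHTS luciferase splicing reporter: luminescence rises when SMN2 exon 7 is included in transfected HEK293 cells. Compound exposure lasted 30-36 h at 37C, with 4.5 mM final sodium butyrate as control, followed by a ONE-Glo read.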
ELG1 genotox = qHTS screen for small molecules that induce genotoxicity in human embryonic kidney (HEK293T) cells expressing luciferase-tagged ELG1 | HEK293T ELG1-luciferase reporter, luminescence, 16 h | Potency, µM (doses to about 46 µM), for the others: at the top dose activity change, positive = activation, hits mostly activators | hit rate 1.3% among 330,000 | AID 504466, 2011; note: % of control where 0% means no effect; nearly all actives have a fitted effect of over 60% in size
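Screening used a luciferase reporter fused to human ELG1 in HEK293T cells. Luminescence was read on a CCD plate imager after 16 hr exposure and 30 min ONE-Glo incubation.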
* marks the source's active call; other numbers are inactive results; u = inconclusive; x = no result given; [ ] = remark or other dose. Sampled rows, rich in hits. Any-hit rate of the full collection: about 7.4%. Calls come from the whole dose curve; as a rule, active = well fitted curve in the direction sought with a large enough effect; inconclusive = small, poorly fitted or top-dose-only effect, or another doubt; inactive = no such curve, though single readings can be large; an effect the other way counts as inactive or inconclusive. Potency is the fitted concentration of half-maximal effect.

SMILES | FLuc modulator | Rab9 promoter act | NPC1 promoter act | SMN2 splice up | ELG1 genotox
COc1ccc(-c2nn(-c3ccccc3)cc2/C=N/NC(N)=S)cc1OC | 5.4µM* | -21% | -21% | 76% | 0%
CC1=NN(c2ccccc2C(=O)O)C(=O)C1N=Nc1ccccc1 (stereo not given) | 15µM* | 21% | 20% | x | -11%
Cc1ccc(N=Nc2c(=O)[nH]n3c(=O)cc(C)[nH]c23)cc1 | 15µM* | 7% | 6% | -37% | u
O=C(Cn1cc(SCc2ccccc2F)c2ccccc21)N1CCCC1 | 17µM* | x | x | x | x
N#Cc1ccc(Nc2nn3c(=O)c4ccccc4nc3s2)cc1 | -13% | x | x | x | x
CCOC(=O)CNC(=O)N1CCCN(S(=O)(=O)c2ccc3c(ccn3CC)c2)CC1 | -1% | x | x | x | x
COc1ccc(C)c2sc(=NC(=O)c3ccc(C(C)=O)cc3)n(C)c12 | 0.67µM* | 0.5µM* | 0.56µM* | x | u
Cc1ccc2c(c1)N(C(=O)CCC(=O)NCc1ccccc1Cl)CC(C)O2 (stereo not given) | -6% | x | x | x | x
O=C(CSc1nnc2ccccn12)N1CCc2ccccc21 | 13µM* | 3.2µM* | 2.8µM* | 13µM* | u
Cc1ccnc(NC(=O)COc2ccc3oc4c(c3c2)CCCC4)c1 | 4.3µM* | 5% | 17% | -21% | u
COc1ccc(NC(=O)c2cnc3sccn3c2=O)cc1 | u | 2.5µM* | u | 14µM* | 4.1µM*
COc1ccc(CCNC(=O)C(=O)NCC(c2ccco2)S(=O)(=O)c2ccc(F)cc2)cc1 (stereo not given) | -2% | x | x | x | x
O=C(O)c1cc(N/N=C/c2cccc3ccccc23)ccc1Cl | 7.6µM* | 1.4µM* | 0.79µM* | x | u
COc1ccccc1NC(=O)Nc1ccccc1C(N)=O | -18% | 1% | 5% | -1% | 3%
O=C(CCc1nc(-c2ccccc2F)no1)Nc1cccc(C(F)(F)F)c1 | u | x | x | -27% | x
C[C@H]1Cc2c(COc3ccccc3)nc3c(c2CO1)CN(C(=O)Cc1cccs1)CC3 | x | x | x | -3%[9.22 µM] | x
COCc1oc2ccc(NS(=O)(=O)c3ccc(C)cc3)cc2c1C(=O)OC | u | x | x | -12% | x
CCOC(=O)c1ccc(NC(=O)CCn2ccc(C)n2)cc1 | -5% | x | x | x | x
COc1ccc(C(=O)N2CCC3(CC2)CN(c2ncccn2)C3)cc1 | x | x | x | -9% | x
CCCCOc1ccc(-c2nnn(CCC(=O)N3CCOCC3)n2)cc1 | 12µM* | u | u | -20% | u
CC(C)(C)c1ccc(C(=O)NCCCNC(=O)c2ccccn2)cc1 | 17µM* | -3% | -5% | x | 1%
CC(Cc1ccco1)NC(=O)c1ccc(C(F)(F)F)cc1 (stereo not given) | 6.7µM* | 1µM* | 0.71µM* | x | 8.2µM*
CCC(=O)Nc1sc2c(c1C(=O)Nc1ccc(Br)cc1)CCCCC2 | 3% | x | x | -5% | x
CC1CCc2nc3ccccc3c(C(=O)OCC(=O)N3CCc4ccccc43)c2C1 (stereo not given) | 4.8µM* | -1% | 0% | 2% | -11%
O=C(/C=C/c1cccc([N+](=O)[O-])c1)N(c1ccccn1)c1ccccn1 | 0% | 2% | -3% | x | 1%
SMILES | FLuc modulator | Rab9 promoter act | NPC1 promoter act | SMN2 splice up | ELG1 genotox
CCSc1nnc(NC(=O)CSc2nc3c(cc2C#N)CCCC3)s1 | 12µM* | 3.2µM* | 1.8µM* | 7.9µM* | 13%
COc1ccc(-c2nnc(SCC(=O)c3cccs3)o2)cc1 | 2.4µM* | 2.2µM* | 3.5µM* | 16% | 10µM*
COc1cccc(C(=O)Nc2sc(C(C)C)cc2C(N)=O)c1OC | 21µM* | -2% | -3% | x | -4%
CCCS(=O)(=O)N1CC(=O)N(c2cccc(Cl)c2)C(C)(C(=O)NC2CCCCC2)C1 (stereo not given) | 2% | x | x | x | x
Cc1nn(-c2ccccn2)c(C)c1Oc1ccccc1O | -3% | 7% | 1% | -12% | 8%
O=C(c1ccc(CS(=O)c2ccccc2Cl)o1)N1CCN(c2ccccc2F)CC1 (stereo not given) | 5% | x | x | x | x
Cc1cc(C(=O)Nc2ccc(Cl)cc2)c(C)n1-c1ccccc1 | 0.048µM* | -28% | -24% | x | u
